Jurkat NFkB inh = inhibitors of induced NF-kB luciferase reporter, primary screen, TCR NF-kB activation inhibitor project, cell-based, luminescence, uHTS. Jurkat, PMA/ionomycin-induced NF-kB luciferase reporter. inhibition, % at 4 µM. hit rate 0.53% among 330,000; in the data active = inhibition above about 50%
Gli-Sufu antag = Gli-Sufu pathway antagonists, primary screen, luciferase luminescence, Sufu-KO-LIGHT cells, uHTS. Sufu-KO-LIGHT fibroblasts, Gli luciferase reporter luminescence. hit rate 0.74% among 340,000. inhibition, % at 5 µM;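 active = inhibition above about 55%, limit read from the data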
697 NFkB inh = inhibitors of PMA/ionomycin-induced NF-kB reporter, 697 cells, primary screen, B-cell NF-kB inhibitor project, cell-based, luminescence, uHTS; hit rate 0.33% among 330,000; inhibition, % at 4 µM; 697 B-cell NF-kB luciferase reporter, 16 h; in the data active = inhibition above about 35%
Mdm2-MdmX inh = inhibitors of human Mdm2-MdmX association, primary screen, cell-based, luminescence, split luciferase, SaOS-2, uHTS; SaOS-2 split-luciferase Mdm2/MdmX complementation; hit rate 3% among 330,000; inhibition, % at 8 µM; Protein Mdm4 (Homo sapiens) + E3 ubiquitin-protein ligase Mdm2 (Homo sapiens), …;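 active = inhibition of at least 50% at 8 µM in the primary screen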
Target sequence (O15151 whole entry, looked up): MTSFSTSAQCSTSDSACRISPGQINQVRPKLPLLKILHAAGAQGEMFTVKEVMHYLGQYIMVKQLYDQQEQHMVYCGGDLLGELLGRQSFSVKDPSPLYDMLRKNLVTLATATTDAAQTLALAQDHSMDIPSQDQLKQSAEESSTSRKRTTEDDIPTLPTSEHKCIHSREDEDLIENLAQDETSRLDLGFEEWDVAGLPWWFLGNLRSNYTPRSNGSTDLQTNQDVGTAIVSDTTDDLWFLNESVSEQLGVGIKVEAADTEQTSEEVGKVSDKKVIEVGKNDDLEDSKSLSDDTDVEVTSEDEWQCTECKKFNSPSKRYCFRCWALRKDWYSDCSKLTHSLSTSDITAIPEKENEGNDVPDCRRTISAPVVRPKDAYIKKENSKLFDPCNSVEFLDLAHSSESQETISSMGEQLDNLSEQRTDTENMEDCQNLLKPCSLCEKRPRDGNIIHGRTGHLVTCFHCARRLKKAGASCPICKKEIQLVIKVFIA
Target sequence (Q00987 whole entry, looked up): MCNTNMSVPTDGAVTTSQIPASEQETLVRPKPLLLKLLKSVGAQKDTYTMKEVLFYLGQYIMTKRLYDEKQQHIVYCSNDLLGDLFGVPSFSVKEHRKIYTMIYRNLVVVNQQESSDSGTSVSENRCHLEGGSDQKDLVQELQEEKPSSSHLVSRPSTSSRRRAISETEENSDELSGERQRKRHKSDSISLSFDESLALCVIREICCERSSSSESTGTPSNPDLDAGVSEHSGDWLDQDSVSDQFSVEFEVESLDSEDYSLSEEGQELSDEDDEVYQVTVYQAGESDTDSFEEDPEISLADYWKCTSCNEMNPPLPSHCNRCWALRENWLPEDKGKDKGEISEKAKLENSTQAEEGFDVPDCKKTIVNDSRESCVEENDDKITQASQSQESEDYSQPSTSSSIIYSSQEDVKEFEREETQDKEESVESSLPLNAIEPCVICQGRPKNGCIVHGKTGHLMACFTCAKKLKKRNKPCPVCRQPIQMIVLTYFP
CSC inhib = cancer stem cell viability inhibitors, primary screen, luminescence; cancer stem cell-like cells viability; inhibition, % at 7.5 µM; hit rate 1.1% among 300,000; in the data active = inhibition above about 75%; inconclusive = no clear call, values can overlap the other calls; tested in HMLE shEcad cells
Beta cell apopt = inhibitors of cytokine-induced beta cell apoptosis, primary screen, luminescence; INS-1E cytokine-induced death, ATP luminescence, 48 h; percent of positive-control rescue, neutral wells zero; protection from apoptosis, % (concentration not given with the values); hit rate 0.8% among 300,000;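 active = Every replicate reaches about 75%, or at least half do and their mean reaches it too, limit read from the data; inconclusive = At least half of replicates reach the limit but their mean does not; inactive = Under half of replicates reach the limit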;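 note: higher means more ATP so stronger rescue from cytokine killing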
Each line names hits and unclear results; the compound was inactive in the other large screens. An excerpt weighted towards active compounds, which were near 4.5% of everything screened.

CCN(CC)CCCNC1=C(Cl)C(=O)c2ccccc2C1=O	CSC inhib 107, Beta cell apopt 98
O=C(c1ccc2c(=O)n(Cc3ccc(Cl)cc3)c(=S)[nH]c2c1)N1CCOCC1	none
COc1cc(NC(=O)C2=CC(c3cccs3)=NS(=O)(=O)N2C)cc(OC)c1OC	none
C/C(=N\NC(=O)C(C)n1nc(C)c([N+](=O)[O-])c1C)c1ccccc1O (centres undefined)	Beta cell apopt 92
COc1cc(OC)cc(-c2sc3ccc(OC)cc3c2C#CCO)c1	CSC inhib 101.5
Cc1ccc(-n2c(SCC(=O)O)nc3c(sc(=S)n3-c3ccc(C)c(C)c3)c2=O)cc1	none (no result: CSC inhib, Beta cell apopt)
O=S(=O)(Nc1ccc(-n2cccc2)cc1)c1ccc(Cl)c(Cl)c1	CSC inhib 84
O=C(CN1CCCCCC1)Nc1ccccc1Oc1ccccc1	CSC inhib 79.6
O=C(COc1ccc(Cl)cc1)NNC(=O)c1ccccc1C(=O)O	none
O=C(O)COc1ccccc1C(Nc1ccccn1)c1cc(Cl)c2cccnc2c1O (centres undefined)	none
Cc1cccc(Nc2nc(NCc3ccco3)c3ccccc3n2)c1	Gli-Sufu antag 82, CSC inhib 113, Beta cell apopt 91 (no result: Jurkat NFkB inh, 697 NFkB inh, Mdm2-MdmX inh)
COc1ccccc1OCCCCOc1ccccc1C(C)=O	Beta cell apopt 100
COc1cccc(C(=O)C2CCCN(C(=O)c3ccccn3)C2)c1 (centres undefined)	none (no result: CSC inhib)
NS(=O)(=O)c1cccc(NC(=O)CSc2nc3nc(-c4cccs4)cc(C(F)(F)F)c3c(=O)[nH]2)c1	none
COc1cccc(CC2(CO)CCCN(Cc3ccc(CN4CCCCC4)s3)C2)c1 (centres undefined)	none
Cc1cccc(/C(N)=N/OC(=O)c2cccnc2)c1	none
O=C(NCc1cccnc1)c1cc(-c2ccco2)on1	Beta cell apopt 101
O=C(NC(C(=O)N/N=C/c1cccnc1)c1n[nH]c(=O)c2ccccc12)c1ccccc1 (centres undefined)	none
COc1ccc(CNC(=O)C[C@H]2C[C@H](C(=O)N(C(C)C)C(C)C)[C@@]3(C)c4[nH]c5cc(-c6ccco6)ccc5c4CCN3C2=O)cc1OC	none (no result: Jurkat NFkB inh, CSC inhib, Beta cell apopt)
Cc1ccc(Nc2nc(N)c([N+](=O)[O-])c(N3CCOCC3)n2)cc1C	none
COc1ccc(OC)c2c1cc(C(=O)N[C@@H](C)C(=O)N[C@@H](C(=O)O)c1ccccc1)n2C	none
C=CC(=O)Nc1cccc(Nc2nc(N[C@H]3CC[C@H](N(C)C)CC3)nc3c2ncn3C(C)C)c1	Gli-Sufu antag 75.9 (no result: Jurkat NFkB inh, 697 NFkB inh, Mdm2-MdmX inh, CSC inhib, Beta cell apopt)
Cc1nc2ccc(NS(=O)(=O)c3ccc4c(c3)OCCO4)cc2s1	Beta cell apopt 123
CCCCCCSc1cc(-c2nc3ccc(C)cn3c2NCCCC)ccc1OC	CSC inhib 97.3, Beta cell apopt 83.7
O=[N+]([O-])c1ccc(/C=N/Nc2ccnc3cc(Cl)ccc23)o1	Beta cell apopt 107
COc1ccc(S(=O)(=O)N(Cc2ccco2)Cc2cc3ccccc3[nH]c2=O)cc1	none (no result: Beta cell apopt)
Cc1ccc(Nc2nc(N)c([N+](=O)[O-])c(NCc3ccco3)n2)cc1C	CSC inhib 84
Cc1c(C(=O)N2CCC(C(N)=O)CC2)oc2ccc(Br)cc12	none
CCC1=Nc2cc(C(=O)NCCCOC)ccc2Sc2ccccc21	none
C1=C(c2sc3ccccc3c2-c2ccc(OCCN3CCOCC3)cc2)CCCC1	CSC inhib 88.4
O=C(NCc1ccccc1)C(c1ccc(Cl)cc1)N(C(=O)c1csnn1)C1CC1 (centres undefined)	none
CCN1CCCC1CNC(=O)c1cc(COc2ccc(C)c(C)c2)on1 (centres undefined)	none
Cc1cccc(Oc2ccc(NC(=O)C3=CC=CN4CCS(=O)(=O)N=C34)cc2)c1	none
Cc1ccc(-c2c(C)nn3c(N4CCOCC4)cc(C)nc23)cc1	Gli-Sufu antag 56.3
CCc1nc2ccc(C(=O)N(C)CC(=O)Nc3ccc(F)c(F)c3F)cc2nc1CC	none (no result: CSC inhib, Beta cell apopt)
Oc1ccc(N2CCN(c3nc(-c4cccs4)nc4ccccc34)CC2)cc1	CSC inhib 86.9
COc1ccc(Cl)c(Cn2c(NCc3ccco3)nc3c2c(=O)n(C)c(=O)n3C)c1	Gli-Sufu antag 70, Beta cell apopt 78
COC(=O)c1ccccc1NC(=O)COC(=O)CO/N=C(\C)c1ccc2c(c1)OCO2	none
Cc1cc(NC(=O)CSc2nc(-c3cccs3)nc3ccccc23)no1	none (no result: CSC inhib)
CCC(=O)NC(=S)Nc1ccc(-c2nc3ccc(C)cc3s2)cc1	none
CC(C)Oc1ccc(CNC(=O)CC(c2ccccc2)c2cc(Cl)ccc2O)cc1 (centres undefined)	CSC inhib 97
CCN1C[C@@H]2[C@@H]3C(=O)N(C)C(=O)[C@@H]3[C@](Cc3ccccc3)(C1=O)N2C(=O)c1ccc(Cl)c(Cl)c1	none (no result: Jurkat NFkB inh, 697 NFkB inh, Mdm2-MdmX inh, CSC inhib, Beta cell apopt)
Clc1ccc2c(N/N=C/c3cccc(Br)c3)ccnc2c1	CSC inhib 80, Beta cell apopt 81 (no result: Jurkat NFkB inh, 697 NFkB inh, Mdm2-MdmX inh)
COc1ccc([C@H]2/C=C\CN(C(=O)C3CC3)[C@@H](C)C(=O)N2Cc2ccc(F)cc2)cc1	none
CC(C)Cc1cc(C(=O)N2N=C(C(F)F)CC2(O)C(F)F)c2ccccc2n1 (centres undefined)	none
O=C1NC(=S)NC1(c1ccccc1)c1ccccc1	none (no result: Jurkat NFkB inh, 697 NFkB inh, Mdm2-MdmX inh, CSC inhib, Beta cell apopt)
O=C(CSc1ccc2nnc(CCNC(=O)c3ccccc3)n2n1)NCCc1ccccc1	none (no result: Beta cell apopt)
O=C(CCCc1nc(-c2ccc(Cl)cc2)no1)NCC1CCCO1 (centres undefined)	none (no result: Beta cell apopt)
Cc1cc(C)c2nc(N3CCN(C)CC3)c(C#N)cc2c1	none (no result: CSC inhib)
COc1ccccc1CNC(=O)CCNS(=O)(=O)c1ccc2[nH]c(=O)oc2c1	Gli-Sufu antag 56.9
COc1cccc(-c2sc3ccc(OC)cc3c2C#CCCO)c1	CSC inhib 116.2
Cc1ccc(S(=O)(=O)Nc2ccc(O)c3ccccc23)c(C)c1	Beta cell apopt 96 (no result: Jurkat NFkB inh, 697 NFkB inh, Mdm2-MdmX inh)
CN(C)S(=O)(=O)c1cccc(C(=O)OCC(=O)Nc2ccc3c(c2)OCCO3)c1	none (no result: CSC inhib)
CC(C)Cc1cc(C(=O)Nc2ccc3c(c2)OCO3)no1	CSC inhib 122
CCC1(C)Cc2c(sc3nc(SC)n(Cc4ccccc4)c(=O)c23)CO1 (centres undefined)	CSC inhib 96
O=C(c1cnc2ccc3ccccc3c2c1)c1cc(F)ccc1O	CSC inhib 83.8
S=c1[nH]nc(C2CCCCC2)n1/N=C/C(Cl)=C\c1ccccc1	CSC inhib 109
O=c1ccc(-c2ccc(S(=O)(=O)Nc3ccc(F)cc3)s2)n[nH]1	none

Screening results deposited in PubChem BioAssay by several laboratories.
